# Only some compounds are listed: those with a hit (about 2.6% of all), similar ones and a draw of the others.
# ABHD5 PLIN5 PPI: blocks binding of human ABHD5 to perilipin-5 | AID 602281 | 360,000 tested, 0.78% active | Split G. princeps luciferase complementation, luminescence, 4 h | Q00G26+Q8WTS1 | inhibition, % at 4 µM;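 active = inhibition above the mean inhibition across every tested compound plus 3 SD, cut at about 22% in these data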;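 also: 0% = DMSO only wells and the 100% control is not disclosed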
# Platelet DG rel: platelet dense granule release activity; human platelet-rich plasma, SFLLRN dense granule ATP release, luminescence; inhibition, %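 (compounds screened at 7.5 µM in platelet-rich plasma)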; 300,000 tested, 0.22% active; AID 1663;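 active = mean replicate score, as percent of positive control, at or above 50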
# Rce1 inhib: blocks yeast Ras-converting enzyme. yeast membranes, quenched prenylated peptide cleavage fluorescence. calls only. 290,000 tested, 0.27% active. AID 2563;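 active = fall in fluorescence gain of 50% or more versus controls, with final raw signal at or below 3038400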;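 also: plate controls were neutral control wells for no effect and wells lacking membranes for full effect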
# Exocytosis inh: blocks lytic granule exocytosis | inhibition, % at 10 µM | 360,000 tested, 0.66% active | TALL-104 LAMP-1 surface exposure, flow cytometry; cells stimulated with thapsigargin and PMA;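 active = inhibition above about 55%, limit read from the data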
# PfM18AAP inh: blocks P. falciparum M18 aspartyl aminopeptidase. recombinant PfM18AAP, H-Glu-NHMec fluorogenic cleavage. inhibition, % at 7.35 µM. 290,000 tested, 1.2% active. AID 1822;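 active = inhibition above the campaign mean inhibition over all tested compounds plus 3 SD, cut at about 28% in these data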;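 also: 0% = plate median of test compound wells and 100% = 2 mM ZnCl2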
# ABHD5 PLIN5 conf: ABHD5-PLIN5 interaction inhibition, confirmed. 2,200 tested, 67% active. inhibition, % at 4 µM. biochemical ABHD5-PLIN5 interaction, luminescence. shares compounds with ABHD5 PLIN5 PPI. AID 651612; in the data active = inhibition above about 23%;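 also: 0% = DMSO vehicle wells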
# HNF4 counter: active in HNF4 split-luciferase counter-screen for ABHD5-PLIN5 inhibitors; shares compounds with ABHD5 PLIN5 PPI; HNF4 dimerization, luminescence, biochemical; inhibition, % at 4 µM; 2,200 tested, 77% active; AID 651674;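 active = mean inhibition across replicate wells exceeding the computed hit threshold, cut at about 13% in these data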;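 also: light from luciferase halves that rejoin when HNF4 fusion proteins dimerize; 0% = DMSO only wells and the 100% control is not given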
# Active calls of the source: *; i = inactive; / = not tested or not shown; ! = not active in a repeat.
SMILES,ABHD5 PLIN5 PPI,Platelet DG rel,Rce1 inhib,Exocytosis inh,PfM18AAP inh,ABHD5 PLIN5 conf,HNF4 counter
Cc1ccc(/C=C/C(=O)NC2CCCCCCC2)o1,50.2*,5.8,i,58.0*,-35.5,54.6*,70.8*
COc1cccc(/C=C/C(=O)c2ccc(C)c([N+](=O)[O-])c2)c1,55.5*,1.5,i,-2.8,13.8,102.1*,105.4*
N=c1c(C(=O)NCc2ccco2)cc2c(=O)n3ccccc3nc2n1CC1CCCO1 (stereo not given),27.9*,-1.0,i,-1.2,16.6,9.9,12.1
CCOC(=O)c1c(NC(C)=O)sc2c(OCC(O)CNC(C)(C)C)c(Br)ccc12 (stereo not given),6.6,-3.2,i,23.9,-13.2,/,/
C#CCOCCOCCOCCNc1nc(N2CCN(C(=O)CCCCCCCCCCNC(=O)[C@@H]([C@H](C)O)n3cc(C)nn3)CC2)nc(N2CCN(C(=O)CCCCCCCCCCNC(=O)[C@@H]([C@H](C)O)n3cc(C)nn3)CC2)n1,39.9*,/,/,-7.5,/,8.3,-12.6
Cc1ccc(-n2c(C)cc(/C=C3\SC(=O)NC3=O)c2C)cc1,-7.0,-1.3,i,5.3,9.0,/,/
CC(C)CCC1(C)NC(=O)N(CC(=O)Nc2ccc3c(c2)OCCO3)C1=O (stereo not given),-9.3,/,/,-2.8,/,/,/
CC[C@@H](C)[C@@H]1CN([C@@H](C)CN2CCC[C@H]2CN2C(N)=NC[C@@H]2Cc2ccccc2)C(=N)N1CCc1ccc(Cl)c(Cl)c1,34.1*,/,/,12.7,/,17.3,5.5
OC[C@H]1O[C@H](OCc2ccccc2)[C@H](O[C@@H]2OC[C@@H](O)[C@H](O)[C@H]2O)[C@@H](O)[C@@H]1O,0.9,0.9,i,-3.4,/,/,/
NC(=O)CSc1nnc(-c2cccs2)n1Cc1ccco1,0.6,10.3,i,-3.7,-1.0,/,/
COc1cccc(C(=O)/C=C/Nc2ccc(S(=O)(=O)Nc3cccc(C(C)=O)c3)cc2)c1,6.8,4.6,i,6.7,3.0,/,/
CC(Oc1ccccc1)C(=O)NC1CC(C)(C)NC(C)(C)C1 (stereo not given),8.7,5.2,i,0.6,7.8,/,/
O=C(O)CC(C(=O)O)N1C(=O)/C(=C/c2ccc(-c3nc4ccccc4s3)o2)SC1=S (stereo not given),-15.3,-5.7,i,2.8,14.1,/,/
O=C1/C(=C/c2cccc([N+](=O)[O-])c2)CCc2ccccc21,37.0*,-5.0,i,1.9,0.9,56.2*,46.1*
CN(C)CCNC(=O)/C(=C/c1ccc(-c2ccc(Cl)cc2)o1)NC(=O)c1ccccc1,25.0*,-3.9,i,4.4,-7.0,13.2,4.1
O=C(Nc1ccc(Cl)cc1)C1C2C=CC3(O2)C1C(=O)N(CCN1CCCCC1)C3C(=O)NC1CCCCC1 (stereo not given),0.9,10.0,/,19.0,3.4,/,/
COc1ccc(/C=C/C(=O)c2ccc(C)c([N+](=O)[O-])c2)cc1O,40.4*,-8.0,i,1.2,3.9,80.3*,72.8*
COC(=O)COc1ccc(C2Nc3c(Cl)ccc(C(=O)O)c3C3C=CCC32)cc1 (stereo not given),23.2*,-1.8,i,2.8,14.6,15.3,28.1*
O=C(COC(=O)c1ccc(F)cc1)NCc1ccc(F)cc1,-4.2,/,/,-1.4,/,/,/
CC1=C(C(=O)Nc2ccccc2)C(c2ccc(Cl)cc2)n2c(s/c(=C/c3cccc(OCC(=O)O)c3)c2=O)=N1 (stereo not given),27.3*,0.1,i,-3.6,14.4,48.7*,29.0*
O=C(CSc1nnc(-c2ccco2)c(-c2ccco2)n1)c1ccccc1,-4.2,-1.4,i,6.5,26.4,/,/
O=C1C(F)=CC(COC(c2ccccc2)(c2ccccc2)c2ccccc2)OC1n1cc(F)c(=O)[nH]c1=O (stereo not given),41.7*,/,/,41.0,/,101.3*,96.7*
O=C1C(=Cc2ccccn2)CCc2ccccc21,24.6*,/,/,0.2,/,59.5*,45.8*
CCOc1ccc(N)c(SSc2cc(OCC)ccc2N)c1,72.8*,-6.0,i,47.5,43.3*,81.5*,96.6*
O=C(CSc1nnc(-c2ccncc2)n1Cc1ccco1)Nc1ccccc1Cl,1.6,-4.2,i,-2.4,-1.9,/,/
SMILES,ABHD5 PLIN5 PPI,Platelet DG rel,Rce1 inhib,Exocytosis inh,PfM18AAP inh,ABHD5 PLIN5 conf,HNF4 counter
CCOc1ccc(C(C)=O)cc1Cc1c(O)nc(N)[nH]c1=O,/,-3.3,i,/,-10.5,/,/
CN1C(=S)N(c2cccnc2)C(=O)/C1=C\c1ccc(C(C)(C)C)cc1,37.8*,7.9,i,21.9,0.2,64.5*,54.6*
COC(=O)N1CCc2c(sc(NC(=O)C3COc4ccccc4O3)c2C(N)=O)C1 (stereo not given),39.9*,23.4,i,-16.0,/,1.1,7.5
Nc1nc(Sc2c([N+](=O)[O-])cc(C(F)(F)F)cc2[N+](=O)[O-])n[nH]1,57.9*,-7.0,i,19.5,-91.7,78.5*,97.8*
O=C(OCN1C(=O)c2ccccc2C1=O)C1CCCCC1,2.5,-0.3,i,-2.1,-5.6,/,/
COc1ccc(CCNC(=S)Nc2cc(C)cc(C)c2)cc1,-6.5,10.0,i,1.9,-32.4,/,/
COc1ccc(C(=O)Nc2ccc(Cl)c(Cl)c2)c(OC)n1,5.1,-3.5,i,-4.5,-15.5,/,/
O=C(/C=C/c1ccccc1O)c1ccco1,61.4*,0.5,i,-10.1,19.8,82.9*,78.3*
CC(C)C(=O)NC(c1cccc([N+](=O)[O-])c1)c1ccc2cccnc2c1O (stereo not given),12.6,0.6,i,1.6,0.6,/,/
O=C(NCc1ccccc1)C(c1ccccc1F)n1c(=O)c(-c2ccco2)nc2ccccc21 (stereo not given),66.8*,/,/,0.7,/,68.6*,31.6*
O=C1OC(c2ccccc2)=N/C1=C\C=C\c1ccco1,38.7*,-10.1,i,-1.4,12.1,14.9,34.6*
Cc1ccc(/C=C/C(=O)NCC2COc3ccccc3O2)o1 (stereo not given),23.8*,0.3,i,51.4,-67.0,49.3*,62.7*
c1ccc2c(CN3CCOCC3)c3ccccc3c(CN3CCOCC3)c2c1,9.9,-10.1,i,-3.1,-13.7,/,/
Cc1cc(Cl)c(OCCCn2ccnc2)c(Br)c1,4.8,0.5,i,-0.7,-4.2,/,/
CC(C)c1ccc(NC(=O)c2csnn2)cc1,24.0*,2.7,i,-2.0,18.5,0.2,2.9
COc1ccc2c(c1)/C(=C\c1cccc(/C=C3/C(=O)Nc4ccc(OC)cc43)n1)C(=O)N2,50.6*,/,/,16.5,/,100.4*,98.4*
CC1(C)CC(=O)C(C(C2=C(O)CC(C)(C)CC2=O)c2ccc(O)c([N+](=O)[O-])c2)=C(O)C1,23.5*,2.8,i,3.5,3.1,72.8*,56.8*
Cc1ccc(C(=O)NC(=O)CSc2nncn2C)cc1,-4.4,0.8,/,-6.8,-0.7,/,/
O=C(COC(=O)CCC(=O)c1ccc(Cl)cc1)NCc1ccco1,24.9*,-1.1,i,5.1,3.7,10.6,7.5
O=C(CSc1nnc(-c2ccc(Cl)cc2)n1Cc1ccco1)c1cccs1,33.1*,-2.6,i,3.4,-26.4,11.6,13.7*
Cc1nc2c(o1)CCc1ccccc1C2N1CCN(C)CC1 (stereo not given),56.9*!,11.0,i,-8.5,-7.2,40.0*,6.6

# From PubChem
